Experimental findings from PubChem BioAssay (NCI) are described below.

About 83,000 compounds went through this panel and 20% of them were active in at least one assay; those are over-represented in the sample as a whole.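 Values shown are percent growth following 48 h exposure of cells in 96-well plates to a single concentration of compound; below 10 was considered active.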 A number with no mark means an inactive call. Calls of active or inactive are those of the source.

Common to all, as to experiment: NCI-60 one-dose screen, 48 h (100 = growth as untreated, 0 = no growth, -100 = all killed)
Common to all, as to details: 10 µM unless noted

The subject of experiment [1] is T-47D breast.
For experiment [2], the system named is BT-549 breast.
The subject of experiment [3] is MDA-MB-435 melanoma.
Experiment [4] concerns SW-620 colon.
For experiment [5], the system named is MCF7 breast.
Experiment [6] deals with HCT-116 colon.
In experiment [7] the test system is HCC-2998 colon.
Experiment [8] has as its system KM12 colon.

`O=C(Nc1ccc([N+](=O)[O-])cc1)C(=O)Nc1ccc([N+](=O)[O-])cc1`: the growth in experiment [1] is 88.7%; in experiment [2] it was 100%; in experiment [3], 106%; in experiment [4] it was 96.5%; in experiment [5] it was 90.6%; in experiment [6] it was 97.3%. The growth is 103% in experiment [7] and 99% in experiment [8].

Turning to `CC(=O)NC(CCc1ccc(Cl)c(Cl)c1)c1cccc(O)c(=O)c1` (stereo not drawn), the growth was 17.7% in experiment [1]; 19.3% in experiment [2]; 21.5% in experiment [3]; 23.8% in experiment [4]; 19.3% in experiment [5]; 15.9% in experiment [6]. In addition, the growth in experiment [7] was 22.6%; in experiment [8], 18.1%.

Consider `C/C(O)=C(/C=N\C(=S)Nc1ccc(S(=O)(=O)Nc2nccs2)cc1)C(=O)Nc1ccccc1C`, for which the growth was 90.2% in experiment [1]; 99.2% in experiment [2]; 109% in experiment [3]; 95.6% in experiment [4]; 101% in experiment [5]; 94.7% in experiment [6]. In addition, the growth in experiment [7] was 109%; in experiment [8], 96.8%.

In the case of `CCOc1ccc2c(c1)c(C)cc(C)[n+]2CC`, the growth in experiment [1] was 69.5%; in experiment [2], 33.8%; in experiment [3] it was 73.9%; in experiment [4], 84%; in experiment [5], 72.3%; in experiment [6] it was 54.5%. Further, the growth was 82.9% in experiment [7] and 17.6% in experiment [8].

Take `Cc1ccc(C(C)C)c(OCC(=O)O)c1`: the growth is 117% in experiment [1]; 112% in experiment [2]; 108% in experiment [3]; 96% in experiment [4]; 100% in experiment [5]; 105% in experiment [6]. Further, the figures for the growth in experiment [7] and in experiment [8] were 106% and 108%, respectively.

In the case of `Oc1cc2ccccc2c(-c2c(O)c(O)cc3ccccc23)c1O`, the growth was 25.7% in experiment [1]; 5.13% (active) in experiment [2]; 10.5% in experiment [3]; 49.4% in experiment [4]; 12.3% in experiment [5]; 29% in experiment [6]. The growth in experiment [7] was 38.6%; in experiment [8] it was 52.5%.

Turning to `Nc1nc(Cl)cc(Cl)n1`, the growth in experiment [1] was 82%; in experiment [2], 102%; in experiment [3] it was 111%; in experiment [4] it was 109%; in experiment [5] it was 90.3%; in experiment [6] it was 90.1%. For the same compound, the growth in experiment [7] was 114%; in experiment [8], 106%.

Regarding `Cc1c(-c2ccc(C3CCCCC3)cc2)nc2ccc(F)cc2c1C(=O)O`, the growth in experiment [1] is 66.1%; in experiment [2], 65.2%; in experiment [3], 34.5%; in experiment [4], 30.6%; in experiment [5] it was 27%; in experiment [6] it was 24.8%. Besides, the growth in experiment [7] was 49.9%; in experiment [8], 32%.

Take `Cc1ccc(C)c(CN(C)C)c1O`: the growth in experiment [1] was 120%; in experiment [2], 99.2%; in experiment [3], 109%; in experiment [4], 97.1%; in experiment [5], 102%; in experiment [6], 112%. The growth is 102% in experiment [7] and 97.4% in experiment [8].

Turning to `CCCCN(C(=O)CC)c1ccccc1`, the growth in experiment [1] was 110%; in experiment [2] it was 104%; in experiment [3], 108%; in experiment [4] it was 98.7%; in experiment [5], 100%; in experiment [6], 99.8%. Besides, the results for the growth in experiment [7] and in experiment [8] were 112% and 102%, respectively.

Regarding `CCc1ccccc1C(=O)N(CC)CC`, the growth in experiment [1] was 92.8%; in experiment [2], 102%; in experiment [3], 104%; in experiment [4] it was 105%; in experiment [5], 91%; in experiment [6], 92.9%. Besides, the growth in experiment [7] is 104%; in experiment [8] it was 103%.

For the compound `CCOS(=O)(=O)c1ccc([N+](=O)[O-])cc1`, the growth in experiment [1] was 101%; in experiment [2] it was 111%; in experiment [3], 107%; in experiment [4], 119%; in experiment [5], 103%; in experiment [6] it was 106%. The growth in experiment [7] is 104%; in experiment [8], 108%.

In the case of `CCCC1OC(c2ccco2)OCC1CC` (stereo not drawn), the growth in experiment [1] was 103%; in experiment [2] it was 98.3%; in experiment [3], 108%; in experiment [4], 99.1%; in experiment [5] it was 117%; in experiment [6], 99%. For the same compound, the results for the growth in experiment [7] and in experiment [8] were 101% and 103%, respectively.

As to `Nc1ccc(F)c(Cl)c1F`, the growth in experiment [1] was 102%; in experiment [2], 88.8%; in experiment [3], 109%; in experiment [4], 104%; in experiment [5], 102%; in experiment [6], 94.9%. Besides, the growth in experiment [7] was 100%; in experiment [8] it was 108%.

Turning to `Cc1cc(C)cc(OCC(=O)O)c1`, the growth is 96.6% in experiment [1]; 97.9% in experiment [2]; 104% in experiment [3]; 109% in experiment [4]; 97.7% in experiment [5]; 96.9% in experiment [6]. Further, the growth in experiment [7] was 102%; in experiment [8], 110%.

Turning to `CC(C)N1CC(=O)N2CSCC2C1=O` (stereo not drawn), the growth in experiment [1] is 108%; in experiment [2], 110%; in experiment [3], 105%; in experiment [4] it was 102%; in experiment [5], 98.7%; in experiment [6], 112%. In addition, the growth in experiment [7] is 102%; in experiment [8], 98%.
